Measured values from the supplement of paper PMC8728848.
Many of the other results were omitted from the sample, so the strongest signals are more common in it than they were.

B1: STA (Solanum tuberosum) (protein)
chain: NASAPLPYPQCGLKKGGGKCIKTGECCSIWGWCGTTSDYCAPGYCQKQCPGPYPQGRCGWQANGKSCPTGTGQCCSNAGWCGTTSDYCAPNNCQSQCKLPPPPPSPPPPPPSPPPPSPPPPPPSPPPPSPSPPPPPPSPPPPSPPPPSPPPPSPPPPPSPSPPPPPPSPPPPPPPLPYPQCGMKKGGGKCIKTGECCSIWGWCGTTSKYCSPGYCQMQCPDPYPEGRCGWQANGKSCPTGTGQCCSNAGWCGTTSAYCAPVNCQAQCNTTTLTSPIKNRMRGIESFMLNVV
B2: CD23 (Homo sapiens) (protein)
chain: MELQVSSGFVCNTCPEKWINFQRKCYYFGKGTKQWVHARYACDDMEGQLVSIHSPEEQDFLTKHASHTGSWIGLRNLDLKGEFIWVDGSHVDYSNWAPGEPTSRSQGEDCVMMRGSGRWNDAFCDRKLGAWVCDRLATCTPPASEGSAESMGPDSRPDPDGRLPTPSAPLHS

Experiments:
Assay in all cases: glycan array binding signal (z-score within array); higher = stronger binding
Details in all cases: glycan notation: IUPAC condensed, linker removed
[1] = target: Fuc(a1-2)Gal(b1-4)GlcNAc6S
Outline: (§1)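 The binding signal is a Z-score computed within each array and averaged over linkers. Arrays of the same protein sequence at different concentrations or buffers were also averaged together. Data originate from 3228 arrays in the Consortium for Functional Glycomics database, kept only where the protein sequence was available.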

[2] = target: Fuc(a1-2)Gal(b1-4)[Fuc(a1-3)]GalNAc(b1-3)Gal(b1-4)[Fuc(a1-3)]GlcNAc(b1-3)Gal(b1-4)[Fuc(a1-3)]GalNAc
Outline: as §1

[3] = target: Fuc(a1-2)[GalNAc(a1-3)]Gal(b1-4)GlcNAc
Outline: as §1

Gal(a1-3)Gal(b1-4)GlcNAc = target: Gal(a1-3)Gal(b1-4)GlcNAc
Outline: as §1

[4] = target: Gal(b1-4)GalNAc(b1-3)[Fuc(a1-2)]Gal(b1-4)GlcNAc
Outline: as §1

[5] = target: Gal(b1-4)GlcNAc(b1-6)GalNAc
Outline: as §1

Gal3S(b1-4)GlcNAc = target: Gal3S(b1-4)GlcNAc
Outline: as §1

Gal3S(b1-4)GlcNAc6S = target: Gal3S(b1-4)GlcNAc6S
Outline: as §1

Gal4S(b1-4)GlcNAc = target: Gal4S(b1-4)GlcNAc
Outline: as §1

[6] = target: GlcNAc(b1-3)[GlcNAc(b1-6)]GlcNAc
Outline: as §1

[7] = target: Man(a1-2)Man(a1-2)Man(a1-6)[Man(a1-3)]Man
Outline: as §1

Neu5Ac(a2-3)Gal = target: Neu5Ac(a2-3)Gal
Outline: as §1

[8] = target: Neu5Ac(a2-3)Gal(b1-4)GlcNAc6S
Outline: as §1

[9] = target: Neu5Ac(a2-3)Gal(b1-4)[Fuc(a1-3)]GlcNAc6S
Outline: as §1

[10] = target: Neu5Ac(a2-8)Neu5Ac(a2-8)Neu5Ac(a2-3)Gal(b1-4)Glc
Outline: as §1

[11] = target: Neu5Ac9Ac(a2-6)Gal(b1-4)GlcNAc
Outline: as §1

[12] = target: Fuc(a1-2)Gal(b1-4)[Fuc(a1-3)]GlcNAc
Outline: as §1

Fuc(a1-2)[Gal(a1-3)]Gal = target: Fuc(a1-2)[Gal(a1-3)]Gal
Outline: as §1

[13] = target: Fuc(a1-2)[Gal(a1-3)]Gal(b1-3)GlcNAc
Outline: as §1

[14] = target: Fuc(a1-2)[Gal(a1-3)]Gal(b1-4)[Fuc(a1-3)]GlcNAc
Outline: as §1

[15] = target: Fuc(a1-2)[GalNAc(a1-3)]Gal(b1-4)[Fuc(a1-3)]GlcNAc
Outline: as §1

[16] = target: Fuc(a1-3)[Gal3S(b1-4)]Glc6S
Outline: as §1

[17] = target: Fuc(a1-3)[Gal3S(b1-4)]GlcNAc6S
Outline: as §1

Gal(a1-6)Glc = target: Gal(a1-6)Glc
Outline: as §1

[18] = target: Gal(b1-4)GlcNAc(b1-2)Man(a1-3)[Gal(b1-4)GlcNAc(b1-2)Man(a1-6)]Man(b1-4)GlcNAc(b1-4)GlcNAc
Outline: as §1

GalNAc(b1-4)GlcNAc = target: GalNAc(b1-4)GlcNAc
Outline: as §1

[19] = target: GlcNAc(b1-2)Man(a1-3)[GlcNAc(b1-2)Man(a1-6)]Man(b1-4)GlcNAc(b1-4)GlcNAc
Outline: as §1

[20] = target: GlcNAc(b1-3)Gal(b1-3)GalNAc
Outline: as §1

GlcNAc(b1-3)Gal(b1-4)Glc = target: GlcNAc(b1-3)Gal(b1-4)Glc
Outline: as §1

[21] = target: Neu5Ac(a2-3)Gal(b1-3)GlcNAc(b1-3)Gal(b1-3)GlcNAc
Outline: as §1

[22] = target: Neu5Ac(a2-3)Gal(b1-4)[Fuc(a1-3)]GlcNAc(b1-3)Gal
Outline: as §1

[23] = target: Neu5Ac(a2-3)Gal(b1-4)[Fuc(a1-3)]GlcNAc(b1-3)Gal(b1-4)GlcNAc
Outline: as §1

Neu5Ac(b2-6)GalNAc = target: Neu5Ac(b2-6)GalNAc
Outline: as §1

[24] = target: Neu5Gc(a2-6)Gal(b1-4)GlcNAc
Outline: as §1

Binder	glycan array binding signal (z-score) [1]	glycan array binding signal (z-score) [2]	glycan array binding signal (z-score) [3]	glycan array binding signal (z-score) (Gal(a1-3)Gal(b1-4)GlcNAc)	glycan array binding signal (z-score) [4]	glycan array binding signal (z-score) [5]	glycan array binding signal (z-score) (Gal3S(b1-4)GlcNAc)	glycan array binding signal (z-score) (Gal3S(b1-4)GlcNAc6S)	glycan array binding signal (z-score) (Gal4S(b1-4)GlcNAc)	glycan array binding signal (z-score) [6]	glycan array binding signal (z-score) [7]	glycan array binding signal (z-score) (Neu5Ac(a2-3)Gal)	glycan array binding signal (z-score) [8]	glycan array binding signal (z-score) [9]	glycan array binding signal (z-score) [10]	glycan array binding signal (z-score) [11]	glycan array binding signal (z-score) [12]	glycan array binding signal (z-score) (Fuc(a1-2)[Gal(a1-3)]Gal)	glycan array binding signal (z-score) [13]	glycan array binding signal (z-score) [14]	glycan array binding signal (z-score) [15]	glycan array binding signal (z-score) [16]	glycan array binding signal (z-score) [17]	glycan array binding signal (z-score) (Gal(a1-6)Glc)	glycan array binding signal (z-score) [18]	glycan array binding signal (z-score) (GalNAc(b1-4)GlcNAc)	glycan array binding signal (z-score) [19]	glycan array binding signal (z-score) [20]	glycan array binding signal (z-score) (GlcNAc(b1-3)Gal(b1-4)Glc)	glycan array binding signal (z-score) [21]	glycan array binding signal (z-score) [22]	glycan array binding signal (z-score) [23]	glycan array binding signal (z-score) (Neu5Ac(b2-6)GalNAc)	glycan array binding signal (z-score) [24]
B1	0.551	-0.504	2.86	3.27	0.033	2.69	2.55	2.58	3.08	-0.269	-0.506	-0.507	3.23	-0.49	-0.5	-0.498	–	–	–	–	–	–	–	–	–	–	–	–	–	–	–	–	–	–
B2	-0.186	–	–	–	–	–	–	–	–	–	–	–	–	–	–	1.43	0.228	-0.374	-0.086	0.988	0.752	2.25	0.491	0.204	-0.225	-0.48	-0.157	1.43	-0.494	-0.189	-0.435	1.15	-0.582	-0.645
